# Test results as given in the supplement of paper PMC6555819.
# Experiments:
# Assay in all cases: PBM binding z-score (relative to random genomic background probes); higher = stronger binding; sequences stand for … in GC…GCGATTGACAGCGTAGAATGAAGG
# [1] = system: FXR:RXRa (NR concentration 270 nM, RXRa partner concentration 90 nM)
# Method in brief: (§1)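 Scanned fluorescence from custom Agilent 4×180K protein-binding microarrays was regression-normalized. Binding z-scores use random background probes as reference. Ligand-free nuclear receptor dimers were incubated on the arrays for 1 h and detected with antibodies against each partner (one per run).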
# [2] = system: LXRa:RXRa (NR concentration 270 nM, RXRa partner concentration 90 nM)
# Method in brief: as §1
# [3] = system: LXRa homodimer (NR concentration 270 nM)
# Method in brief: as §1
# [4] = system: LXRb:RXRa (NR concentration 270 nM, RXRa partner concentration 90 nM)
# Method in brief: as §1
# [5] = system: LXRb homodimer (NR concentration 270 nM)
# Method in brief: as §1
# [6] = system: PPARa:RXRa (NR concentration 270 nM, RXRa partner concentration 90 nM)
# Method in brief: as §1
# [7] = system: PPARg:RXRa (NR concentration 180 nM, RXRa partner concentration 90 nM)
# Method in brief: as §1
# [8] = system: PPARg:RXRa 270nM:90nM, anti-RXR (NR concentration 270 nM, RXRa partner concentration 90 nM)
# Method in brief: as §1
# [9] = system: PPARg:RXRa 30nM:10nM, anti-RXR (NR concentration 30 nM, RXRa partner concentration 10 nM)
# Method in brief: as §1
# [10] = system: PPARg:RXRa 90nM:30nM, anti-RXR (NR concentration 90 nM, RXRa partner concentration 30 nM)
# Method in brief: as §1
# [11] = system: PPARg:RXRa DBDmut IVT, anti-RXR (DBD mutation: RXRa K156A/R161A, NR concentration 270 nM, RXRa partner concentration 90 nM)
# Method in brief: as §1
# [12] = system: PPARg:RXRa IVT, anti-PPARg (NR concentration 270 nM, RXRa partner concentration 90 nM)
# Method in brief: as §1
# [13] = system: PPARg DBDmut:RXRa IVT, anti-PPARg (DBD mutation: PPARg1 K132A/R137A, NR concentration 270 nM, RXRa partner concentration 90 nM)
# Method in brief: as §1
# [14] = system: PPARg DBDmut IVT, anti-PPARg (DBD mutation: PPARg1 K132A/R137A, NR concentration 270 nM)
# Method in brief: as §1
# [15] = system: PPARg homodimer (NR concentration 180 nM)
# Method in brief: as §1
# [16] = system: PXR:RXRa (NR concentration 270 nM, RXRa partner concentration 90 nM)
# Method in brief: as §1
# [17] = system: PXR homodimer (NR concentration 270 nM)
# Method in brief: as §1
# [18] = system: RARa:RXR (NR concentration 270 nM, RXRa partner concentration 90 nM)
# Method in brief: as §1
# [19] = system: RARa homodimer (NR concentration 270 nM)
# Method in brief: as §1
# [20] = system: RARb:RXRa (NR concentration 270 nM, RXRa partner concentration 90 nM)
# Method in brief: as §1
Sequence,PBM binding z-score [1],PBM binding z-score [2],PBM binding z-score [3],PBM binding z-score [4],PBM binding z-score [5],PBM binding z-score [6],PBM binding z-score [7],PBM binding z-score [8],PBM binding z-score [9],PBM binding z-score [10],PBM binding z-score [11],PBM binding z-score [12],PBM binding z-score [13],PBM binding z-score [14],PBM binding z-score [15],PBM binding z-score [16],PBM binding z-score [17],PBM binding z-score [18],PBM binding z-score [19],PBM binding z-score [20]
TCTGCTAGGTCAAGGATGGTCAGCTAATCTGCTA,2.86,2.82,-0.0468,1.48,-0.198,3.12,2.01,3.21,2.02,2.71,4.19,4.08,-0.492,0.24,0.578,1.23,-0.697,2.26,-0.712,3.97
CCTACTGGTCCACGAAAGGTCATTGATTCAGTGA,3.9,4.86,5.19,4.6,1.21,4.38,1.3,3.07,0.699,2.22,0.842,1.87,0.736,-0.00763,4.11,5.53,3.24,5.86,2.86,3.95
TCGAGTAGGTTAGTCGGGGCATTCACCCAACATA,0.0292,0.103,-0.165,0.627,-0.651,0.713,0.0859,0.905,0.99,0.993,2.26,1.7,-0.581,-0.56,0.252,0.243,-0.193,0.377,0.343,0.447
GCTTACGGGTCAAAGGGTATAGCATGAATAGAAT,6.94,4.45,0.132,4.28,0.557,6.21,9,7.96,7.14,8.29,4.35,5.08,1.19,2.3,2.55,4.16,0.626,5.66,0.592,4.09
TTACCAAAGTGAGCTGAGGTCGTTGATCCAACTC,0.648,0.0425,-0.525,0.222,-1.12,0.635,-0.509,-0.168,0.0696,-0.371,-0.795,-0.309,-0.436,-0.706,-0.866,2.11,0.201,1.44,-1.13,0.34
CCTAGCAGGCCAATCTGGGTCACTAAAGGCTTGA,0.156,0.884,-0.513,0.511,-0.766,2.87,1.97,1.83,-0.068,0.891,4,4.94,-0.0852,-0.774,0.49,0.325,-0.597,1.13,-0.281,1.23
AGAACGAGGGCCATGAGTTGATAGCACGGGTGGC,-0.356,-0.437,-0.767,-0.687,-0.764,-0.163,0.614,-0.0464,-0.464,-0.23,0.174,0.141,-0.382,0.0603,-0.217,0.118,-0.232,-0.375,-0.362,0.632
CGTAAAAGTTCAACTAAGGTAACGTAAAGCACGC,6.53,5.88,4.08,3.97,1.96,4.78,2.86,3.53,1.02,2.58,0.183,1.6,1.17,1.06,2.7,4.97,2.61,3.8,1.67,5.13
CCAAACAGGTGAAAGGTAACTCAGTCTGGTACGC,0.642,0.809,-0.217,1.09,-0.282,3.85,7.47,7.29,7.5,8.18,3.27,4.15,0.615,0.037,1.17,1.01,0.17,2.3,1.21,1.21
CCTTGCGGGTCAAGGTTATAGCACGGGTGGTACG,4.66,3.22,0.11,2.6,-0.432,4.96,5.05,5.18,2.05,4.21,3.71,5.26,-0.0608,-0.506,2.01,2.93,0.309,3.7,0.296,3.82
GCTCGGAGGACAATGTCAGAGCTTTGTCCGTAGA,-0.623,-0.613,-0.612,-0.519,-0.999,-0.586,-0.765,-0.898,-1.25,-1.01,-0.596,-0.513,-1.4,-0.198,-1.02,-0.494,-0.648,-0.772,-1.31,0.788
CCAATTAGTTGACCATAAGGGCAACCGAAGCTCG,0.987,0.336,0.562,0.314,0.402,0.626,0.453,0.425,-0.327,0.254,0.617,0.411,0.198,0.147,1.75,0.497,0.892,0.865,1.38,1.67
GCTTGTAGATCAAGGTTGAGAAAGACTAAGCTAA,-0.651,-0.5,-0.84,-0.489,-0.831,1.3,2.27,3.37,1.77,3,0.308,0.797,-0.562,-0.558,-0.108,-0.354,-0.235,-0.162,-0.337,-0.367
